# Screening data as filed in PubChem.
# PLK1 PBD inh: inhibitors of human PLK1 polo-box domain binding. Plk1 PBD binding of FITC phosphopeptide, fluorescence polarization. 360,000 compounds, 2.8% hits. Potency, µM, without a hit: max response, negative = inhibition, actives largely listed as inhibitors; further: potency means the concentration at half of the fitted maximal effect; series mostly up to about 57 µM; nearly all actives have a fitted effect of over 65% in size
# Target sequence (P53350 whole entry, looked up, the tested form may be a part): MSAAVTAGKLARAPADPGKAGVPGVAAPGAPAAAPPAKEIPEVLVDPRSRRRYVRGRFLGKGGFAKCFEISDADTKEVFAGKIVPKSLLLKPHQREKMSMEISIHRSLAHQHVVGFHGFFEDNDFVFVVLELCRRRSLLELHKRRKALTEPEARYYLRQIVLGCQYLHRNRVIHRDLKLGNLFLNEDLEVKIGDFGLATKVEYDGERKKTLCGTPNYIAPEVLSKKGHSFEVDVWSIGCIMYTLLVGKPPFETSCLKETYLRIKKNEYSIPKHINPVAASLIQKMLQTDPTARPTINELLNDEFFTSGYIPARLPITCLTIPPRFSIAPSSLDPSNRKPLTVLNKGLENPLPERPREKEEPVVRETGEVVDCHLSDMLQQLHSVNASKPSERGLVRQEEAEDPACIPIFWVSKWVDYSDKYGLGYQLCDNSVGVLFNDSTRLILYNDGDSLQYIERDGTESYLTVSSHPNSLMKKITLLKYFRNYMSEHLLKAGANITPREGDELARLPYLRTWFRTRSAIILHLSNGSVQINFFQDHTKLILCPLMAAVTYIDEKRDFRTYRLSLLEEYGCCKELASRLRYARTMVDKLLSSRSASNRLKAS
# VDR inhibitor: inhibitors of human vitamin D receptor | P11473 | VDR-SRC2-3 peptide fluorescence polarization, 2 h | Potency, µM, for inactives: max response, negative = inhibition, usual class: inhibitors | 400,000 compounds, 0.93% hits; further: potency means the concentration at half of the fitted maximal effect
#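 Two reagent solutions held at 4 deg C in the dark were dispensed, compounds pinned at 23 nl, and the mixture incubated 2 h at room temperature. Read-out: fluorescence polarization of VDR–SRC2-3 peptide binding.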
# CCT chaperon mod: cytosolic chaperonin activity modulation. purified chaperonin ATPase assay, HTRF ADP detection, 30 min. activity change, % (concentration not given with the values), hits read low. 360,000 compounds, 0.3% hits; in the data active means activity change below about -30%
#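 Nucleotide hydrolysis assay: TRiC at 20–40 nM final (set by batch activity) with 10 uM ATP, 30 min at 37 °C, in presence of 76 uM compound. Detection by competitive ADP HTRF, 30 min ambient.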
# G9a block: G9a (human) methyltransferase inhibition | Potency, µM (doses to about 102 µM), inactives show at the highest dose activity, negative = inhibition, hits mostly inhibitors | 350,000 compounds, 8.8% hits | G9a H3K9 monomethylation, AlphaScreen, 2 h; further: potency means the concentration at half of the fitted maximal effect; nearly all actives have a fitted effect of over 75% in size
#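 Readings reflect AlphaScreen signal from monomethyl-H3K9 antibody detection. HMT at 20 nM; substrate b-H3K9 500 nM; cofactor SAM 20 uM; 2 h RT reaction; compounds tested as titrations in qHTS with 15 min preincubation.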
# MmCpn inh: M. maripaludis TRiC chaperonin inhibition; purified Mm-Cpn ATPase, ADP Transcreener TR-FRET; Potency, µM (series often up to 76.9 µM), for the others: at the highest dose activity, negative = inhibition, most hits filed as inhibitors; 330,000 compounds, 0.031% hits; AID 504842; further: potency means the concentration at half of the fitted maximal effect; nearly all actives have a fitted effect of over 80% in size
#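 ATPase read-out: TR-FRET ADP immunoassay (anti-ADP Eu cryptate vs ADP-d2), ex 320 nm, em 590/665 nm; signal drops as ADP forms. Enzyme 25 nM, ATP 10 uM, 30 min at 37°C after 10 min compound preincubation.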
# Sfp PPTase inh: blocks B. subtilis Sfp PPTase activity | AID 1490 | Potency, µM, for the others: largest response in the series, negative = inhibition, hits mostly inhibitors | Biochemical Sfp PPTase activity, qHTS | Q9F4F7 | 310,000 compounds, 3.5% hits;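 further: the enzyme is Sfp with the accession as filed and its product quenches rhodamine fluorescence; potency means the concentration at half of the fitted maximal effect; 0% = enzyme reaction without inhibitor and -100% = no enzyme wells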
#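 Fluorescence-quenching assay: 15 nM Sfp-PPTase preincubated 15 min at room temperature with compound, then 5 uM rhodamine-CoA and 12.5 uM BHQ-2-labelled YbbR peptide added. Fluorescence (ex 525/em 598 nm) read at start and after 30 min; difference gives rate.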
# An asterisk follows results filed as active; u = inconclusive; x = no result given; [ ] = another dose, or the depositor's remark. Sampled rows, rich in hits. Any-hit rate of the full collection: about 10%. Unless noted, the call rests on the fitted dose curve; in most records, active means well fitted curve in the direction sought with a large enough effect; inconclusive means small, poorly fitted or top-dose-only effect, or another doubt; inactive means no such curve, though single readings can be large; an effect the other way counts as inactive or inconclusive. Unless noted, on the % scale 0 is the no-effect control and ±100 the full control effect.
SMILES,PLK1 PBD inh,VDR inhibitor,CCT chaperon mod,G9a block,MmCpn inh,Sfp PPTase inh
COc1ccc(CCNC(=O)C(=O)NCC(c2cccs2)S(=O)(=O)c2ccc(C)cc2)cc1 (configuration not stated),x,7%,x,6%[59 µM],x,x
CC(C)Cn1c(SCc2cccc(F)c2)nc2ccsc2c1=O,x,8%,x,57%[59 µM],x,x
COc1ccc(N2C(=O)CCC(C(=O)N3CCCCC3)C2c2ccc(OC)c(OC)c2)cc1 (configuration not stated),0%,-24%,1,56µM*,-2%,20%
COc1ccc(-n2cc(C(=O)OCc3ccc(Cl)cc3)c3ccccc3c2=O)cc1,x,19%,x,-7%[59 µM],x,x
COC(=O)CS(=O)(=O)c1nnc([C@H](Cc2ccccc2)NC(=O)OC(C)(C)C)o1,11µM*,u,-3,u,0%,-91%
COc1cc(NC(=O)CCCOc2cc(=O)n(C)c3ccccc23)cc(OC)c1OC,x,1%,x,5%[59 µM],x,x
COc1ccc(CNC(=O)Cn2nnc(-c3ccc(C(F)(F)F)cc3)n2)cc1,x,8%,x,-13%[59 µM],x,x
COc1ccc(NC(=O)CSc2ncc(-c3ccc(F)cc3)n2Cc2ccco2)cc1,-6%,0%,-1,28µM*,1%,1%
CCOc1ccc2c(c1)c(=O)c(C(=O)c1ccc3c(c1)OCO3)cn2Cc1ccc(F)cc1,x,6%,x,-3%[59 µM],x,x
O=C(NCc1cc(C(F)(F)F)cc(C(F)(F)F)c1)C12CN(Cc3ccccc3)CC1C(c1cccc([N+](=O)[O-])c1)=NO2 (configuration not stated),-10%,-17%,-2,-48%[12.7 µM],0%,-9%
CCOC(=O)c1sc(NC(=O)c2ccccc2)cc1C,1%,7%,-1,-17%,-22%,-3%
CO/N=C(\C)CCN1CCCCc2nc(C)c(C)cc21,x,x,x,x,x,-19%
COc1cccc(C(=O)NCCS(=O)(=O)NCc2cccnc2)c1,-12%,1%,-1,50µM*,-1%,x
C=CCOc1c(Br)cc(CNc2nccs2)cc1OC,-9%,-3%,-1,11µM*,0%,-9%
COc1ccccc1CN1COc2ccc3c(oc(=O)c4ccccc43)c2C1,x,6%,x,0.79µM*,x,x
CCOc1ccc2nc(N3CCCC(C(=O)NCCCN4C(C)CCCC4C)C3)sc2c1 (configuration not stated),-10%,-17%,-2,40µM*,-1%,3%
COCCn1c(=O)c(-c2ccc(OC)cc2)nc2cnc(Nc3ccccc3)nc21,x,17%,x,-1%[12.7 µM],x,20%
CC(CNC(=O)c1cncc(O)c1)NC(=O)c1cncc(O)c1 (configuration not stated),-6%,0%,0,45µM*,-1%,79µM*
COc1cc(C(C)=O)ccc1Oc1ccc(S(=O)(=O)N2CCOCC2)cn1,-20%,-15%,0,3%[59 µM],1%,x
COc1ccccc1Nc1ccc(NS(=O)(=O)c2ccc(C(C)=O)cc2)cc1,-9%,13%,1,35µM*,-4%,-3%
O=C(Nc1ccc2nc(-c3ccco3)c(-c3ccco3)nc2c1)N1CCN(c2ccccn2)CC1,5.3µM*,89µM*,-2,2.5µM*,-1%,20µM*
O=C(O)c1cc(-c2cc3ccccc3o2)nn1-c1ccccc1,-7%,13%,-1,45µM*,-4%,14%
CC(C)C1C(=O)NC(=S)N1S(=O)(=O)c1ccc(C(C)(C)C)cc1 (configuration not stated),24µM*,-18%,1,3.2µM*,1%,4%
Cc1cccc(NC(=O)CCN2CCCCC2)c1,6%,14%,-1,-19%,-1%,-1%
COC(=O)c1c(N(S(C)(=O)=O)S(C)(=O)=O)sc2c1CCN(c1ncc(C(F)(F)F)cc1Cl)C2,0%,-1%,-1,u,-6%,56µM*
SMILES,PLK1 PBD inh,VDR inhibitor,CCT chaperon mod,G9a block,MmCpn inh,Sfp PPTase inh
Cc1ccc(Cl)cc1NS(=O)(=O)c1ccc2c(c1)NC(=O)CCS2,x,5%,x,-2%[59 µM],x,x
O=c1c(-c2cc(F)cc(F)c2)nc2cnc(N3CCOCC3)nc2n1CCc1ccccc1,x,4%,x,15%[0.501 µM],x,1%
CCOC(=O)N1CCN(C(=O)CCCn2c(=S)[nH]c3ccsc3c2=O)CC1,-20%,12%,2,32µM*,-1%,56µM*
CCC(C)c1ccc(OCCCCN2CCOCC2)cc1 (configuration not stated),-12%,-9%,-5,10µM*,-1%,-12%
Cc1ccc(Cc2c(C)nc3nc(SCC(=O)NC4CCC(C)CC4)nn3c2C)cc1 (configuration not stated),x,u,x,-34%[59 µM],x,x
CCCCNC(=O)CCn1c(=O)c2ccccc2n(Cc2cccc(Cl)c2)c1=O,x,8%,x,9%[59 µM],x,x
CC(=NNC(=O)c1ccncc1)c1cccc(Br)c1,1%,10%,0,x,x,x
Fc1ccc(C2CC(c3ccccc3)n3ncnc3N2)cc1 (configuration not stated),-8%,8%,-1,-13%[59 µM],0%,10%
CCOC(=O)c1cnc2ccc(Cl)cc2c1Nc1ccc(OCC)cc1,x,4%,x,-9%[59 µM],x,x
CCc1ccc2c(CN3CCc4ccccc43)cc(=O)oc2c1,-4%,9%,0,35µM*,-6%,-5%
CC(=O)[C@@H]1[C@@H]2C(=O)N(c3ccccc3F)C(=O)[C@@H]2[C@H]2c3ccccc3C=NN12,-9%,-14%,0,50µM*,-2%,-12%
COc1ccc(OCC(=O)OCC(=O)Nc2ccc3[nH]c(=O)[nH]c3c2)cc1,-8%,-2%,-1,8.9µM*,-4%,x
Oc1ccc2ccccc2c1C=NCc1ccccc1,-7%,6%,-4,28µM*,1%,-24%
Cn1cnnc1Sc1ccc(C(=O)OCC(=O)Nc2cc(Cl)cc(Cl)c2)cc1[N+](=O)[O-],-20%,-6%,-2,16µM*,4%,7%
Cc1ccc(NC(=O)Cn2c(=O)n(CCCCC(=O)NCCc3ccccc3)c(=O)c3ccccc32)c(C)c1,x,-7%,x,-4%[59 µM],x,x
O=[N+]([O-])C1=CC=C2C(=NC3(CCCCC3)N2O)C1=NCCO,-10%,-9%,1,u,-9%,40µM*
Cc1nnsc1C(=O)NNc1ccc(C(C)C)cc1,-6%,-3%,-1,8.9µM*,0%,-1%
Cc1cc(=O)oc2cc(OCC(=O)NCc3ccccn3)ccc12,-16%,-7%,-2,30%,-1%,7%
c1ccc(Nc2ncnc3c2oc2ccccc23)cc1,-2%,19%,3,-33%[59 µM],x,79µM*
COc1ccc(C2C(C(=O)O)CCC(=O)N2c2ccc(C)cc2)cc1OC (configuration not stated),-15%,2%,-1,14%,-1%,-5%
Cn1cc(C2=C(c3cn(CCCSC(=N)N)c4ccccc34)C(=O)NC2=O)c2ccccc21,x,-5%,x,7.9µM*,x,50µM*
COc1cc(CC2C(=O)Nc3ccccc32)cc(C)c1O (configuration not stated),-17%,-22%,0,35µM*,1%,7%
CCc1ccccc1NC(=O)CC(C)S(=O)(=O)c1ccc2c(c1)NC(=O)CO2 (configuration not stated),x,10%,x,-6%[59 µM],x,x
COc1ccc(CNC(=O)Cn2c(=O)cc(-c3ccccc3)c3c(C)nn(C)c32)cc1,x,-3%,x,2%[59 µM],x,x
COc1ccc(N(C(=O)c2ccccc2F)S(=O)(=O)c2ccc3c(c2)n(C)c(=O)n3C)cc1,x,0%,x,-1%[59 µM],x,x
